# Assay results from PubChem BioAssay AID1788 (Vanderbilt High Throughput Screening Facility, 2009).
# A number with no mark means an inactive call. How the calls were made is not given here.
# Test: PubChem AID 1788
# Details: MDS Pharma lead profiling panel, radioligand binding; GABAA central (rat), Flunitrazepam site; at 10 µM; hits give high values
smiles,measurement,value
CCOC(=O)N1CCC(NCCNC(=O)c2ccccc2C)CC1,inhibition,-12%
